Measurements taken from the supplement of paper PMC13380429.
Values without a mark were called inactive.

Tested on: Vero E6 infected with SARS-CoV-2
Experiment: inhibition of SARS-CoV-2 cytopathic effect; higher = more antiviral protection, active = above 15
Conditions: 48 h

SMILES | inhibition of SARS-CoV-2 cytopathic effect (1 nM) [%] | inhibition of SARS-CoV-2 cytopathic effect (8.33 nM) [%] | inhibition of SARS-CoV-2 cytopathic effect (100 nM) [%] | inhibition of SARS-CoV-2 cytopathic effect (833.33 nM) [%] | inhibition of SARS-CoV-2 cytopathic effect (10000 nM)
CC(C)C(=O)Nc1ncc(-c2cc(C(F)F)nn2-c2c(Cl)cccc2Cl)s1 | 0.32 | 2.58 | -0.32 | -2.46 | -5.83%
O=C(Oc1ccc([N+](=O)[O-])cc1)N1CCN(Cc2cccc(Oc3ccccc3)c2)CC1 | -1.56 | -2.22 | -1.22 | -1.53 | 1.51%
CCN(CC)CCN[C@@H](C(=O)OCCC(C)C)c1ccccc1 [camylofine-chlorhydrate] | -0.61 | -0.68 | -1.25 | 0.17 | -1.1%
O=C(O[C@@H]1Cc2c(O)cc(O)cc2O[C@@H]1c1ccc(O)c(O)c1)c1cc(O)c(O)c(O)c1 [epicatechin-gallate-(-)] | -1.08 | 3.11 | 5.77 | 3.37 | -0.51%
Nc1nc(NC2CC2)cc(-c2cccc(Cl)c2Cl)n1 | 0.66 | -1.17 | -1.96 | -0.45 | -1.5%
Cc1c(CC(C)(C)C(=O)O)n(Cc2ccc(Cl)cc2)c2ccc(F)cc12 | 3.46 | 2.25 | 4.56 | 3.57 | 1.6%
Clc1cccc(N2CCNCC2)c1 | -1.68 | -2.45 | -0.72 | -3.2 | -2.99%
Cn1c(=O)c2c(ncn2CC2OCCO2)n(C)c1=O [doxofylline] | -0.49 | -2.41 | -0.01 | -1.59 | -0.77%
NCC(O)c1ccc(O)cc1 (stereo not given) [octopamine] | -3.66 | -1.96 | -2.91 | -4.12 | 0.96%
CCCCOc1cc(C(=O)NCCN(CC)CC)c2ccccc2n1 [cinchocaine] | -2.14 | -0.71 | 1.11 | 3.8 | 0.77%
O=C(O)CCCCN(CCc1ccccc1OCc1ccc(CCc2ccccc2)cc1)Cc1ccc(C(=O)O)cc1 [cinaciguat] | 1.27 | 2.69 | 2.55 | 2.26 | -3.15%
COc1cc(/C=C/C(=O)N2CCN(CC(=O)N3CCCC3)CC2)cc(OC)c1OC [cinepazide] | 5.93 | 5.29 | 8.11 | -1.14 | 0.17%
CC1=C(C(=O)Nc2cc3cn[nH]c3cc2F)C(c2ccc(C(F)(F)F)cc2)CC(=O)N1 (stereo not given) | 1.8 | -1.07 | 1.5 | -0.29 | -5.1%
c1ccc(CNCc2ccc(CN3CCCNCCNCCCNCC3)cc2)nc1 | 0.27 | 1.15 | 3.41 | 1.72 | 2.99%
Clc1ccc(C(c2ccccc2Cl)C(Cl)Cl)cc1 (stereo not given) [mitotane] | -2.51 | -1.75 | -2.14 | -2.16 | 0.99%
Cc1nc2ccccc2n1Cc1ccc(Cl)cc1 [chlormidazole] | -3.42 | -1.1 | -6.27 | -3.55 | -4.49%
C[C@]12CC[C@H](O)C[C@H]1CC[C@@H]1[C@@H]2CC[C@]2(C)[C@@](O)(c3ccoc3)CC[C@]12O [rostafuroxine] | 3.43 | -0.48 | 1.69 | -1.79 | -1.77%
CO[C@@]12[C@H](COC(N)=O)C3=C(C(=O)C(C)=C(N)C3=O)N1C[C@@H]1N[C@@H]12 [mitomycin-C] | -6.42 | -2.65 | -0.38 | -1.53 | -5.17%
CC(=O)O[C@]1(C(C)=O)CC[C@H]2[C@@H]3C=C(C)C4=CC(=O)CC[C@]4(C)[C@H]3CC[C@@]21C [megestrol-acetate] | -0.56 | -0.6 | -1.59 | -0.54 | 0.33%
NCC1(CC(=O)O)CCCCC1 [gabapentin] | -2.49 | 2.99 | -2.14 | 0.15 | 2.27%

SMILES | inhibition of SARS-CoV-2 cytopathic effect (1 nM) [%] | inhibition of SARS-CoV-2 cytopathic effect (8.33 nM) [%] | inhibition of SARS-CoV-2 cytopathic effect (100 nM) [%] | inhibition of SARS-CoV-2 cytopathic effect (833.33 nM) [%] | inhibition of SARS-CoV-2 cytopathic effect (10000 nM)
Oc1c(Br)cc(Br)c2cccnc12 [broxyquinoline] | -1.46 | 2.01 | -2.42 | -2.35 | -5.91%
CC(C)CNc1ccnc(NCc2csc(-c3ccccc3)n2)n1 | 0.06 | 1.07 | 0.03 | 0.39 | -2.77%
COc1ccc2cc1Oc1cc3c(cc1OC)CC[N+](C)(C)[C@H]3Cc1ccc(cc1)Oc1c(OC)c(OC)cc3c1[C@@H](C2)[N+](C)(C)CC3 [metocurine] | -0.82 | 0.93 | 1.08 | -3.28 | -0.33%
CC(C)CCNC(=O)[C@H](CC(C)C)NC(=O)[C@H]1O[C@@H]1C(=O)O [loxistatin-acid] | -1.03 | -1.05 | -0.89 | 0.62 | 2.74%
CCCC(CCC)C(=O)Nc1ccn([C@@H]2O[C@H](CO)[C@@H](O)C2(F)F)c(=O)n1 | -0.06 | -1.71 | -2.25 | -0.4 | -4.21%
COc1ccc(-c2ccc3c(N4CCOC[C@@H]4C)nc(N4CCOC[C@@H]4C)nc3n2)cc1CO | -1.08 | -2.46 | -3.62 | -4.35 | -6.56%
O=C(NCNC(=O)NC1C(=O)NC(=O)N1CO)NC1C(=O)NC(=O)N1CO (stereo not given) [imidurea] | -0.15 | 0.45 | -1.76 | -1.38 | 0.38%
CC1(C)S[C@@H]2[C@H](N3C(=O)[C@@H](c4ccccc4)NC3(C)C)C(=O)N2[C@H]1C(=O)O [hetacillin] | -0.32 | 0.69 | 0.82 | 2.11 | 2.77%
NC(=O)c1ncn([C@@H]2O[C@H](CO)[C@@H](O)[C@H]2O)c1N [acadesine] | 0.23 | 2.34 | 1.8 | 0.21 | -1.3%
Oc1noc2c1CCNC2 [gaboxadol] | -0.68 | 2.6 | 1.13 | 0.58 | -2.2%
C[C@@H](O)[C@H]1C(=O)N2C(C(=O)O)=C(S[C@@H]3CN[C@H](C(=O)Nc4cccc(C(=O)O)c4)C3)[C@H](C)[C@H]12 [ertapenem] | 0.22 | 3.19 | 1.71 | 2.2 | 2.62%
Cc1[nH]nc(C(F)(F)F)c1Cc1sc2c(c1C(=O)N1C[C@](C)(O)CO1)c(=O)n(C)c(=O)n2C(C)C | 1.31 | -1.35 | 1.71 | 0.45 | 2.23%
CCn1c(-c2nonc2N)nc2cncc(CNC3CCNCC3)c21 | 0.63 | -1.43 | -0.75 | -2.49 | -3.57%
C[C@H](Nc1ncnc2[nH]cnc12)c1cc2ccc(F)cc2nc1-c1ccccn1 | 0.375 | 4.37 | 4.2 | 1.33 | -3.42%
CC(=O)N(O)[C@@H]1c2cc(C#N)ccc2OC(C)(C)[C@H]1O | -2.54 | 0.31 | 1.05 | 0.36 | 3.02%
CCN1C[C@H](C)n2c(c(O)c3c(=O)n(Cc4ccc(F)c(Cl)c4)nc(C(=O)NC)c32)C1=O | -0.8 | 0.13 | -1.06 | 0.69 | -2.34%
O=[N+]([O-])c1ccc2nc(COCc3nc4ccc([N+](=O)[O-])cc4[nH]3)[nH]c2c1 | -1.36 | -1.65 | -4.45 | 0.4 | -0.17%
Cn1cc(C2=C(c3ccc(Cl)cc3Cl)C(=O)NC2=O)c2ccccc21 | 2.26 | 6.22 | 4.19 | 1.47 | 20.8% (active)
COc1cc(/C=C/C(=O)CC(=O)/C=C/c2ccc(O)c(OC)c2)ccc1O [curcumin] | -1.79 | -0.65 | 1.73 | 4.68 | 23.4% (active)
